{
  "source": "PubChem BioAssay AID485317",
  "about": "(Broad Institute, 2010)",
  "note": "Out of some 290,000 compounds screened, about 11,000 (3.8%) were called active. Only a selection was taken, and actives are over-represented in it overall. A number with no mark means an inactive call.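 Rule for the calls: active = mean replicate inhibition above about 79%, with every replicate also reaching it (limit read from the data); inconclusive = only one of the two criteria met; inactive = mean below limit and not every replicate reaching it.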",
  "data": [
    {"target": "FAD-linked sulfhydryl oxidase ALR (Homo sapiens) (UniProt P55789)", "sequence (P55789 whole entry, looked up)": "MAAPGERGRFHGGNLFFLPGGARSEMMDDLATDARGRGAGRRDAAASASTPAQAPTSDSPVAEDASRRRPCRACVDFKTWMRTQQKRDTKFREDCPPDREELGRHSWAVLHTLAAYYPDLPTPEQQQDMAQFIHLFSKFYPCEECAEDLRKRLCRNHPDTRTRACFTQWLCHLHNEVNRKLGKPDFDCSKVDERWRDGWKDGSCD", "assay": "ALR-catalysed DTT oxidation blockers – biochemical, H2O2 detection, HRP-luminol luminescence, single point, primary screen (AID 485317)", "settings": "purified ALR, active compounds read high, concentration not given here", "values": [
      {"smiles": "Cc1cc(C(=O)OCC(=O)N2C(C)CCCC2C)c2ccccc2n1", "note": "(configuration not stated)", "inhibition": "-5.22%"},
      {"smiles": "O=C(NNC(=O)c1ccc(-n2cncn2)c([N+](=O)[O-])c1)c1ccccc1", "inhibition": "-16.9%"},
      {"smiles": "COc1ccccc1C(CNC(=O)c1cccc(NS(=O)(=O)c2ccc(Br)cc2)c1)N(C)C", "note": "(configuration not stated)", "inhibition": "-2.7%"},
      {"smiles": "CCOc1cc(/C=N/NC(=O)CN2CCCCC2)ccc1O", "inhibition": "98.9% (active)"},
      {"smiles": "COc1cc(-c2c(-c3ccc4c(c3)OCO4)noc2C)ccc1F", "inhibition": "3.17%"},
      {"smiles": "CC(OC(=O)CCCOc1ccccc1)C(=O)Nc1ccc(Cl)cn1", "note": "(configuration not stated)", "inhibition": "-0.655%"},
      {"smiles": "COc1ccc(-c2cc3ncccc3cn2)cc1", "inhibition": "23.1%"},
      {"smiles": "O=C(CN1CCN(S(=O)(=O)c2cccc(Cl)c2)CC1)N1CCCCC1", "inhibition": "14.4%"},
      {"smiles": "COc1cc(/C=N/O)cc(Br)c1OCc1cccc(Cl)c1", "inhibition": "-0.717%"},
      {"smiles": "COc1cc2c(cc1OC)C(C(=O)Nc1cc(C)c(OC)c(C)c1)CC(=O)N2", "note": "(configuration not stated)", "inhibition": "-6.22%"},
      {"smiles": "CCc1c(O)nc(SCC(=O)Nc2ccccc2)n(C(C)CC)c1=O", "note": "(configuration not stated)", "inhibition": "98.8% (active)"},
      {"smiles": "COc1cc(C(=O)NC2CCN(C)CC2)ccc1Nc1ncc2c(n1)N(C1CCC(O)CC1)CCC(=O)N2C", "note": "(configuration not stated)", "inhibition": "-1.63%"},
      {"smiles": "COC(=O)c1nc(NC(=O)c2ccccc2)n[nH]1", "inhibition": "97.4% (active)"},
      {"smiles": "CN(c1ccc(O)cc1)c1nc(-c2cccnc2)cs1", "inhibition": "95.1% (active)"},
      {"smiles": "COc1cc(OC)cc(-c2c(-c3cccs3)c3cc(-c4ccc(OC)nc4)ccc3n2C)c1", "inhibition": "-18.1%"},
      {"smiles": "COc1cc(OC)nc(NC(=O)CCl)n1", "inhibition": "6.07%"},
      {"smiles": "Cc1nc2cc(NC(=O)NC3CC3)ccc2n1C", "inhibition": "50.8%"},
      {"smiles": "O=C(CSc1nc2ccccc2c(=O)n1CCCO)NC1CC1", "inhibition": "0.869%"},
      {"smiles": "Cc1ccccc1NC(=O)Nc1ccccc1N1CCCCC1", "inhibition": "-4.73%"},
      {"smiles": "CSc1ccc(NC(=O)/C=C/C(=O)O)cc1", "inhibition": "0.113%"},
      {"smiles": "CCCC(=O)NC(C)C(c1cccs1)N1CCN(c2ccccc2)CC1", "note": "(configuration not stated)", "inhibition": "97.6% (active)"},
      {"smiles": "Cc1ccc(C(=O)Nc2ccc3c(c2)OCCO3)cc1S(=O)(=O)N1CCOCC1", "inhibition": "-6.89%"},
      {"smiles": "CCOC(=O)C1CCN(C(=O)CN2C(=O)NC(C)(c3ccc4cc(OC)ccc4c3)C2=O)CC1", "note": "(configuration not stated)", "inhibition": "-7.42%"},
      {"smiles": "CCN(CC(=O)NCc1ccc(F)cc1)S(=O)(=O)c1ccc(Cl)s1", "inhibition": "-4.96%"},
      {"smiles": "Cn1cccc1C(=O)OCC(=O)NCCc1ccccc1", "inhibition": "5.56%"},
      {"smiles": "O=C(NCCc1ccc(Cl)cc1)c1cccc(N2CCCC2=O)c1", "inhibition": "2.63%"},
      {"smiles": "COc1ccc(C(O)(C2CCCCC2)C(CN2CCCC2)c2ccccc2)cc1", "note": "(configuration not stated)", "inhibition": "-2.71%"},
      {"smiles": "C=CC[C@@H](CC(=O)N[C@@H](CO)Cc1ccccc1)C(=O)NCCOC(=O)[C@@H](CC=C)CC(=O)OC(C)(C)C", "inhibition": "0.56%"},
      {"smiles": "Cc1ccc(S(=O)(=O)N2CCN(C(=O)Cc3sc(C)nc3-c3ccc(F)cc3)CC2)c(C)c1", "inhibition": "-12.2%"},
      {"smiles": "O=C(Nc1ccc(NC(=O)c2ccccc2F)cc1)c1ccccc1F", "inhibition": "-9.75%"},
      {"smiles": "O=C(O)CCC(=O)N(Cc1ccccc1)Cc1ccccc1", "inhibition": "-2.42%"},
      {"smiles": "CC(C)(C)C(=O)OCc1nc(-c2ccc(O)c(O)c2)cs1", "inhibition": "99.4% (active)"},
      {"smiles": "COc1ccc(NC(=O)C2CCC(CNc3c(N4CCCCC4)c(=O)c3=O)CC2)c(OC)c1", "note": "(configuration not stated)", "inhibition": "-10.1%"},
      {"smiles": "CC(=O)C1=C(O)C(=O)N(c2ccc(S(N)(=O)=O)cc2)C1c1ccccc1F", "note": "(configuration not stated)", "inhibition": "-0.498%"},
      {"smiles": "O=C(COC(=O)/C=C/c1ccc(Br)o1)Nc1cccc(S(=O)(=O)N2CCOCC2)c1", "inhibition": "-1.78%"},
      {"smiles": "O=C1C=C(c2cccc(Cl)c2O)C[C@@H](c2ccc(F)cc2)C1", "inhibition": "19.8%"},
      {"smiles": "CCOC(=O)/C=C/c1ccc(C(F)(F)F)cc1S(=O)(=O)NC(C)(C)C", "inhibition": "20.8%"},
      {"smiles": "Cc1cc(C)cc(OCC(=O)O/N=C(\\N)Cc2ccc([N+](=O)[O-])cc2)c1", "inhibition": "98.4% (active)"},
      {"smiles": "COc1ccc(-c2nn(-c3ccccc3)cc2/C=C\\C(=O)Nc2ccc(C(=O)O)cc2)cc1", "inhibition": "-2.34%"},
      {"smiles": "COc1ccc(Nc2cc(Cl)ccc2C(=O)O)cn1", "inhibition": "98.7% (active)"},
      {"smiles": "COc1ccc(S(=O)(=O)Nc2c(C)n(C)n(-c3ccccc3)c2=O)cc1", "inhibition": "-9.38%"},
      {"smiles": "c1csc(-c2cn3c(n2)SCC3)c1", "inhibition": "92.3% (active)"},
      {"smiles": "O=C(c1ccc(Cl)cc1)c1cnc(Nc2ccccc2)s1", "inhibition": "24.8%"},
      {"smiles": "Cc1cccc(C(=O)NCCCN2CCCC2=O)c1", "inhibition": "-1.37%"},
      {"smiles": "CCc1ccc(NC(=O)CSc2nnc(-c3cnccn3)n2Cc2ccco2)cc1", "inhibition": "29.4%"},
      {"smiles": "O=S(=O)(Nc1ccc2cn[nH]c2c1)c1ccccc1", "inhibition": "-80.8%"},
      {"smiles": "CC(=O)Nc1ccc(NC(=O)COC(=O)c2ccccc2C(=O)c2ccccc2)cc1", "inhibition": "0.353%"},
      {"smiles": "Oc1ccc(-c2[nH]ncc2-c2nc3ccccc3s2)c(O)c1", "inhibition": "83.3% (active)"},
      {"smiles": "O=C1Nc2ccccc2/C1=C/c1ccnc2ccccc12", "inhibition": "-5.03%"},
      {"smiles": "CSC1=NCCN1C(=O)Cc1cccc2ccccc12", "inhibition": "-43.6%"},
      {"smiles": "Cc1ccc(Nc2c3c(nc4ccccc24)CCC3)cc1", "inhibition": "98.4% (active)"},
      {"smiles": "CCc1ccc(NC(=O)Cn2ncn3c(cc4ccccc43)c2=O)cc1", "inhibition": "3.26%"},
      {"smiles": "CCCCN1C(N)=NC[C@@H]1CC1CCCCC1", "inhibition": "98.3% (active)"},
      {"smiles": "O=C(Nc1cccc2c1CCCC2)c1ccc(F)cc1", "inhibition": "-21.6%"},
      {"smiles": "O=C1CCc2cc(S(=O)(=O)Nc3ccc(C(F)(F)F)cc3)cc3c2N1CC3", "inhibition": "-0.668%"},
      {"smiles": "O=C(NCCC1CCCCN1S(=O)(=O)c1ccc(F)cc1)C(=O)NC1CC1", "note": "(configuration not stated)", "inhibition": "-2.2%"},
      {"smiles": "O=S(=O)(NCCS(=O)(=O)N1CCN(c2ccccc2)CC1)c1ccc(F)cc1", "inhibition": "-11.7%"},
      {"smiles": "COc1ccc(-c2cc(C(=O)N(C)CC(=O)Nc3ccccc3Cl)c3ccccc3n2)cc1OC", "inhibition": "-3.41%"},
      {"smiles": "Cc1ccc2c(c1)C(O)(CC(=O)c1cccnc1)C(=O)N2", "note": "(configuration not stated)", "inhibition": "-0.959%"},
      {"smiles": "COc1cccc(C(=O)Nc2ccc(N3CCCC3)cc2)c1", "inhibition": "100% (active)"},
      {"smiles": "CCCCC(CC)CNC(=O)CCCCn1c(=O)[nH]c2ccsc2c1=O", "note": "(configuration not stated)", "inhibition": "-6.66%"},
      {"smiles": "Cc1csc(=Nc2ccccc2)n1CCO", "inhibition": "98.7% (active)"},
      {"smiles": "COC(=O)/C=C\\C(=O)Nc1cccc([N+](=O)[O-])c1", "inhibition": "97.8% (active)"},
      {"smiles": "COc1ccc(CC(=O)NC(C)CCc2ccccc2)cc1", "note": "(configuration not stated)", "inhibition": "-14.5%"},
      {"smiles": "CC(=O)Nc1ccc(S(=O)(=O)NC(C)C(=O)OCCOc2ccc(F)cc2)cc1", "note": "(configuration not stated)", "inhibition": "0.524%"},
      {"smiles": "CCN(C(=O)CSc1ncnc2c1cnn2-c1ccccc1)C1CCS(=O)(=O)C1", "note": "(configuration not stated)", "inhibition": "8.44%"},
      {"smiles": "CCN(C[C@H]1N[C@@](CC)(C(=O)OC)[C@H]2C(=O)N(C)C(=O)[C@@H]12)C(=O)Nc1ccc(F)cc1", "inhibition": "0.784%"},
      {"smiles": "O=C1N[C@@H](c2ccccc2)COC(=O)[C@H](Cc2ccc(F)cc2)C/C=C\\C[C@@H]1CC(=O)N(CCO)Cc1ccccc1", "inhibition": "-1.44%"},
      {"smiles": "O=C(CN1C(=O)c2ccccc2S1(=O)=O)NC1CCCCC1", "inhibition": "-2.86%"},
      {"smiles": "CC(C)CN(C(=O)CSc1nncn1C)C1CCS(=O)(=O)C1", "note": "(configuration not stated)", "inhibition": "0.148%"},
      {"smiles": "CCOC(=O)N1CCN(C(=S)Nc2ccc(C)cc2C)CC1", "inhibition": "-22.4%"},
      {"smiles": "C[C@H](CO)N1C[C@H](C)[C@H](CN(C)C(=O)Nc2ccc(C(F)(F)F)cc2)Oc2c(NC(=O)c3ccncc3)cccc2C1=O", "inhibition": "-1.8%"},
      {"smiles": "COc1ccccc1C(=O)COC(=O)COc1ccc(C#N)cc1", "inhibition": "10.4%"},
      {"smiles": "O=C(Cc1ccccc1)Nc1ccc(C(=O)Nc2ccccc2C(=O)O)cc1", "inhibition": "87.1% (active)"},
      {"smiles": "Cc1noc(C)c1C(=O)OC(C)C(=O)Nc1ccc2c(c1)OCO2", "note": "(configuration not stated)", "inhibition": "-0.736%"},
      {"smiles": "Cc1cccc(N2CC(C(=O)Nc3ccccc3N3CCCC3)CC2=O)c1C", "note": "(configuration not stated)", "inhibition": "98.4% (active)"},
      {"smiles": "Cc1noc(C)c1NC(=O)Nc1cccc2c1O[C@H](CN(C)S(=O)(=O)c1c(C)noc1C)[C@@H](C)CN([C@H](C)CO)C2=O", "inhibition": "1.87%"},
      {"smiles": "CC(C)NC(=O)c1ccccc1S(=O)c1ccccc1C#N", "note": "(configuration not stated)", "inhibition": "99.6% (active)"},
      {"smiles": "OC(COCC1COc2ccccc2O1)CN1CCN(c2ccc(F)cc2)CC1", "note": "(configuration not stated)", "inhibition": "81.2% (active)"},
      {"smiles": "Cc1cccc(NC(=O)CSc2nc3[nH]ncc3c(=O)[nH]2)c1", "inhibition": "1.74%"},
      {"smiles": "Cc1cc(=O)oc2cc(OCCC[n+]3ccccc3)ccc12", "inhibition": "-10.6%"},
      {"smiles": "CCCCOC(=O)CNc1nnc(SCC(=O)OCC)[nH]c1=O", "inhibition": "100% (active)"},
      {"smiles": "CC(C(=O)Nc1ccc(S(=O)(=O)N2CCCC2)cc1)N(C)Cc1ccc(F)cc1", "note": "(configuration not stated)", "inhibition": "-1.06%"},
      {"smiles": "Cc1c(O)c(C)c2c(c1O)C(=O)C[C@@H](c1ccccc1)O2", "inhibition": "2.46%"},
      {"smiles": "CC(C)CN(C(=O)CSc1ncnc2sccc12)C1CCS(=O)(=O)C1", "note": "(configuration not stated)", "inhibition": "5.3%"},
      {"smiles": "Cc1nnc(SCC(=O)N2CCN(c3ccccc3)CC2)n1-c1ccccc1", "inhibition": "46.1%"},
      {"smiles": "COc1ccc(S(=O)(=O)N2CCCCCC2)cc1C(=O)N(C)Cc1cccc(OC)c1OC", "inhibition": "-1.21%"},
      {"smiles": "CCOC(=O)COc1cc(O)c2c(=O)cc(-c3ccccc3)oc2c1", "inhibition": "-2.55%"},
      {"smiles": "CC1(C)CC(=O)C(CC(=O)N2CCC(Cc3ccccc3)CC2)C(=O)C1", "inhibition": "2.75%"},
      {"smiles": "COc1cccc(COC(=O)C2CCN(S(=O)(=O)c3cccs3)CC2)c1OC", "inhibition": "-64%"},
      {"smiles": "CC(=O)C12CC(C)=C(C)CC1CC1C3CCC4=CC(=O)CCC4(C)C3CCC12C", "note": "(configuration not stated)", "inhibition": "-1.17%"},
      {"smiles": "Cn1c(=O)n(Cc2ccco2)c(=N)c2c3c(sc21)CCCC3", "inhibition": "3.35%"}
    ]}
  ]
}
